This note sets out measurements from PubChem BioAssay (EPA / NIEHS).

Assay [1] is described as follows: BSK_4H_SRB: Viability Assessment in the BioMAP Diversity Plus: 4H Assay (AID 2283027).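 Further: cells exposed to compound for 24 h before staining.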 The note with it: primary human endothelial cells (HUVEC). The method in brief:
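HUVEC, 24 h post-dose; 10% TCA fix, 0.1% SRB stain, A560 nm. Total protein = overt cytotoxicity, parallel to biomarker read. Bidirectional fit vs DMSO baseline.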

Assay [2] in a line: BSK_BE3C_SRB: Viability Assessment in the BioMAP Diversity Plus: BE3C Assay (AID 2283028). The note with it: primary human bronchial epithelial cells. The essentials:
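Primary human bronchial epithelium; chemical dosing, 24 h; 10% TCA fix, 0.1% SRB stain, A560; bidirectional fit vs DMSO baseline.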

Read-out in assay [3]: Thrombomodulin, THBD (gene 7056)
Kind of assay: BSK_3C_Thrombomodulin: BioMAP Diversity Plus: 3C Assay for Thrombomodulin Biomarker Activity (AID 2283029). The note with it: primary human endothelial cells (HUVEC); actives raise or lower the signal. The essentials: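 Endothelial cells from umbilical vein are dosed with test chemical and incubated 24 h. Thrombomodulin is then quantified by ELISA, with DMSO serving as negative control and activity baseline.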

Read-out in assay [4]: Urokinase-type plasminogen activator receptor (uPAR), PLAUR (gene 5329)
Description: BSK_4H_uPAR: BioMAP Diversity Plus: 4H Assay for Urokinase-type plasminogen activator receptor (uPAR) Biomarker Activity (AID 2283030). Particulars: primary human endothelial cells (HUVEC); actives raise or lower the signal. The method in brief: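 HUVEC, 24 h post-dose; uPAR by ELISA; bidirectional fit vs DMSO baseline.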

Read-out in assay [5]: Vascular endothelial growth factor receptor 2 (Homo sapiens) (UniProt P35968)
Description: BSK_4H_VEGFRII: BioMAP Diversity Plus: 4H Assay for Vascular endothelial growth factor receptor 2 (VEGFR2) Biomarker Activity (AID 2283031). The note with it: primary human endothelial cells (HUVEC); actives raise or lower the signal. The essentials: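 HUVEC (human primary), 4H system; 24 h post-dose; VEGFRII by ELISA; bidirectional curve fit vs DMSO baseline; gain or loss of signal scored.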

Read-out in assay [6]: Vascular cell adhesion molecule 1 (VCAM1), VCAM1 (gene 7412)
Description: BSK_4H_VCAM1: BioMAP Diversity Plus: 4H Assay for Vascular cell adhesion molecule 1 (VCAM1) Biomarker Activity (AID 2283033).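 Further: cell-surface VCAM-1 protein measured by ELISA.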 Particulars: primary human endothelial cells (HUVEC); actives raise or lower the signal. The method in brief:
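Chemicals are added to primary human umbilical vein endothelial cells. After 24 h, VCAM-1 levels are measured by ELISA. Values come from bidirectional fitting referenced to DMSO.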

Read-out in assay [7]: Interferon-gamma inducible Protein 10 (IP10), CXCL10 (gene 3627)
Description: BSK_BE3C_IP10: BioMAP Diversity Plus: BE3C Assay for Interferon-gamma inducible Protein 10 (IP10) Biomarker Activity (AID 2283034). The note with it: primary human bronchial epithelial cells; actives raise or lower the signal. The method in brief:
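IP-10 quantified by ELISA serves as the endpoint. Cells: primary human bronchial epithelium, read 24 h after compound addition. Activity is derived by bidirectional fitting with DMSO as negative control.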

Read-out in assay [8]: Monokine induced gamma interferon (MIG), CXCL9 (gene 4283)
Kind of assay: BSK_BE3C_MIG: BioMAP Diversity Plus: BE3C Assay for Monokine induced gamma interferon (MIG) Biomarker Activity (AID 2283035).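 Further: MIG protein measured by ELISA in BE3C cultures after 24 h of dosing.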 The note with it: primary human bronchial epithelial cells; actives raise or lower the signal. The method in brief:
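Dose cells (human primary bronchial epithelial), incubate 24 h, quantify MIG by ELISA, then fit concentration–response in both directions relative to DMSO control.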

Read-out in assay [9]: Transforming growth factor beta 1 (TGFb1), TGFB1 (gene 7040)
Description: BSK_BE3C_TGFb1: BioMAP Diversity Plus: BE3C Assay for Transforming growth factor beta 1 (TGFb1) Biomarker Activity (AID 2283036;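 further: TGF-b1 protein level measured by ELISA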). The note with it: primary human bronchial epithelial cells; actives raise or lower the signal. The method in brief: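 Bronchial epithelial primary cells are treated with test chemical, then TGF-b1 is quantified by ELISA after 24 hours. Values derive from bidirectional fitting against DMSO, with cytotoxicity checked by SRB staining in parallel cultures.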

Read-out in assay [10]: Plasminogen activator inhibitor-1 (PAI1), SERPINE1 (gene 5054)
Description: BSK_BE3C_PAI1: BioMAP Diversity Plus: BE3C Assay for Plasminogen activator inhibitor-1 (PAI1) Biomarker Activity (AID 2283037). The note with it: primary human bronchial epithelial cells; actives raise or lower the signal. The method in brief:
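Values derive from bidirectional fitting against DMSO baseline of PAI-1 levels, measured by ELISA in human bronchial epithelial cells 24 h after compound addition.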

Read-out in assay [11]: urokinase plasminogen activator (uPA), PLAU (gene 5328)
Description: BSK_BE3C_uPA: BioMAP Diversity Plus: BE3C Assay for urokinase plasminogen activator (uPA) Biomarker Activity (AID 2283038).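 Further: uPA protein level quantified by ELISA in cell cultures; uPA read one day after compound addition.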 The note with it: primary human bronchial epithelial cells; actives raise or lower the signal. The essentials:
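ELISA read-out of uPA in human lung primary bronchial epithelial cultures, 24 h post-dosing. Gain or loss of signal fitted bidirectionally relative to DMSO baseline; cytotoxicity checked in parallel cultures via SRB total protein stain.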

Read-out in assay [12]: Urokinase-type plasminogen activator receptor (uPAR), PLAUR (gene 5329)
Description: BSK_BE3C_uPAR: BioMAP Diversity Plus: BE3C Assay for Urokinase-type plasminogen activator receptor (uPAR) Biomarker Activity (AID 2283039).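 Further: uPAR protein level measured by ELISA on the cells; cells exposed to compound for one day before measurement.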 The note with it: primary human bronchial epithelial cells; actives raise or lower the signal. The method in brief:
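Steps: dose human primary bronchial epithelial cells, incubate 24 h, measure uPAR by ELISA, then fit gain- or loss-of-signal response bidirectionally relative to DMSO.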

Read-out in assay [13]: Interleukin-6 (IL6), IL6 (gene 3569)
Kind of assay: BSK_CASM3C_IL6: BioMAP Diversity Plus: CASM3C Assay for Interleukin-6 (IL6) Biomarker Activity for (AID 2283040). Particulars: primary human coronary artery smooth muscle cells; actives raise or lower the signal.

Read-out in assay [14]: Tissue plasminogen activator (tPA), PLAT (gene 5327)
Kind of assay: BSK_BE3C_tPA: BioMAP Diversity Plus: BE3C Assay for Tissue plasminogen activator (tPA) Biomarker Activity (AID 2283041).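 Further: tPA level quantified by ELISA one day after compound addition.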 Particulars: primary human bronchial epithelial cells; actives raise or lower the signal. The essentials: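 Gain- or loss-of-signal in tPA, measured by ELISA, derived by bidirectional fitting against DMSO. Cells: human primary bronchial epithelial; read at 24 h after chemical dosing.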

Read-out in assay [15]: Interleukin-8 (IL8), CXCL8 (gene 3576)
Description: BSK_CASM3C_IL8: BioMAP Diversity Plus: CASM3C Assay for Interleukin-8 (IL8) Biomarker Activity (AID 2283042).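 Further: IL-8 protein level quantified by ELISA.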 Particulars: primary human coronary artery smooth muscle cells; actives raise or lower the signal.

Read-out in assay [16]: Human Leukocyte Antigen - DR isotype (HLADR), HLA-DRA (gene 3122)
Kind of assay: BSK_CASM3C_HLADR: BioMAP Diversity Plus: CASM3C Assay for Human Leukocyte Antigen - DR isotype (HLADR) Biomarker Activity (AID 2283043).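 Further: cell-surface HLA-DR protein level quantified by ELISA.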 The note with it: primary human coronary artery smooth muscle cells; actives raise or lower the signal.

Read-out in assay [17]: Macrophage colony-stimulating factor (MCSF), CSF1 (gene 1435)
Description: BSK_CASM3C_MCSF: BioMAP Diversity Plus: CASM3C Assay for Macrophage colony-stimulating factor (MCSF) Biomarker Activity (AID 2283044).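 Further: M-CSF protein amount quantified by ELISA after 24 h exposure.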 The note with it: primary human coronary artery smooth muscle cells; actives raise or lower the signal.

Read-out in assay [18]: Low-density lipoprotein receptor (LDLR), LDLR (gene 3949)
Description: BSK_CASM3C_LDLR: BioMAP Diversity Plus: CASM3C Assay for Low-density lipoprotein receptor (LDLR) Biomarker Activity (AID 2283045).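 Further: LDLR protein level on the cell surface quantified by ELISA.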 Particulars: primary human coronary artery smooth muscle cells; actives raise or lower the signal.

Read-out in assay [19]: Monocyte Chemoattractant Protein-1 (MCP1), CCL2 (gene 6347)
Description: BSK_CASM3C_MCP1: BioMAP Diversity Plus: CASM3C Assay for Monocyte Chemoattractant Protein-1 (MCP1) Biomarker Activity (AID 2283046).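 Further: MCP-1 level quantified by ELISA 24 h after dosing.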 Particulars: primary human coronary artery smooth muscle cells; actives raise or lower the signal.

Read-out in assay [20]: Human Leukocyte Antigen - DR isotype (HLADR), HLA-DRA (gene 3122)
Description: BSK_BE3C_HLADR: BioMAP Diversity Plus: BE3C Assay for Human Leukocyte Antigen - DR isotype (HLADR) Biomarker Activity (AID 2283032). The note with it: primary human bronchial epithelial cells; actives raise or lower the signal. The method in brief: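 Chemicals are dosed onto BE3C bronchial epithelial cultures of human origin and left 24 h. HLA-DR is then measured by ELISA, and the endpoint is fitted in both directions using DMSO as the activity baseline.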

Activity calls are given as the source filed them. How the source made its calls: active means hit-call score of the fitted dose curve at least 0.9, where 1 is the maximum; inactive means score below 0.9.

On to `C#CC(O)C(CC)CCCC` (stereo not given), for which the outcome in assay [1], in [2], in assay [3], in assay [4], in assay [5] and in [6] was inactive. Besides, the result in [7], in [8], in [9], in assay [10], in assay [11] and in assay [12] was inactive. For the same compound, the outcome in assay [13], in assay [14], in assay [15], in assay [16], in assay [17] and in assay [18] was inactive. Besides, the result in assay [19] was inactive.

`CS(=O)(=O)c1ccc([C@@H](C[C@H]2CCC(=O)C2)C(=O)Nc2cnccn2)cc1Cl`: the result in assay [1], in assay [2], in assay [3], in assay [4], in assay [5] and in [6] was inactive. Besides, the outcome in assay [7], in assay [8], in assay [9], in [10], in [11] and in assay [12] was inactive. Further, the result in assay [13], in assay [14], in assay [15], in assay [16], in [17] and in [18] was inactive. Further, the result in assay [19] was inactive.

Consider `CC1=C(C)S(=O)(=O)CCS1(=O)=O`, for which the result in assay [1], in assay [2], in [3], in [4], in [5] and in [6] was inactive. In addition, the outcome in assay [7], in assay [8], in [9], in assay [10], in assay [11] and in [12] was inactive. The outcome in assay [13], in [14], in assay [15], in [16], in [17] and in [18] was inactive. In assay [19], the result was inactive.

Take `CCCCC(CC)COC(=O)CCCCCCCC(=O)OCC(CC)CCCC` (stereo not given): the outcome in assay [1], in [2], in [3], in assay [4], in assay [5] and in assay [20] was inactive. The result in [6], in assay [7], in assay [8], in [9], in assay [10] and in assay [11] was inactive. The outcome in [12], in assay [13], in assay [14], in [15], in assay [16] and in assay [17] was inactive. The result in assay [18] and in [19] was inactive.

What is called AC50 is the concentration giving half of the maximal activity seen. For `CC(=O)S[C@H](C(=O)N[C@H]1Cc2ccccc2[C@H]2CCC[C@@H](C(=O)O)N2C1=O)C(C)C`, the outcome in [1], in assay [2], in assay [3], in assay [4], in assay [5] and in [6] was inactive. Moreover, the result in assay [7], in assay [8], in [9], in [10], in [11] and in assay [12] was inactive. Besides, the outcome in assay [13], in assay [14], in assay [15], in assay [17], in assay [18] and in [19] was inactive. Also, the AC50 in assay [16] is 3.97 µM (active).

Regarding `O=C(O)CC(O)(CC(=O)O)C(=O)O`, the outcome in assay [1], in assay [2], in [3], in assay [4], in assay [5] and in assay [6] was inactive. The outcome in assay [7], in assay [8], in assay [9], in assay [10], in [11] and in assay [12] was inactive. The outcome in assay [13], in assay [14], in assay [15], in assay [16], in assay [17] and in [18] was inactive. The outcome in assay [19] was inactive.

For `O=C1O[C@H]([C@H](O)CO)C(O)=C1O`, the result in [1], in assay [2], in assay [3], in assay [4], in assay [5] and in assay [20] was inactive. The result in assay [6], in assay [7], in assay [8], in assay [9], in [10] and in [11] was inactive. Moreover, the result in assay [12], in assay [13], in [14], in assay [15], in assay [16] and in assay [17] was inactive. The outcome in assay [18] and in assay [19] was inactive.
